Results on 6 compounds are retold here after PubChem BioAssay.

Active and inactive are the calls of the source.

In assay [1] the test system is Human papillomavirus type 1a protein E7 (residues 44-93). The experiment in a line: small molecules binding HPV E7 44-93 – biochemical, small-molecule microarray, residues 44-93, 635 nm fluorescence, primary screen (AID 1108).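 Also: E7 fragment applied at 1 µg/mL in TBST for 1 h at 4 C; score combines spot fluorescence with its signal to noise ratio.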 Particulars: fluorescence 635 nm, higher = more signal.
Assay [2] in a line: hepatitis C replication reporter changes, two-sided – Huh7 cells, luciferase reporter, HCV replication inhibitor project, primary screen (AID 1109).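 Also: huh7 hepatoma cells harbouring a luciferase neomycin HCV replicon reporter; luciferase luminescence as measure of HCV replicon replication; test concentration not given here.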 Particulars: Huh7 HCV replicon luciferase reporter, 48 h; higher = more signal.
Assay [3] concerns the target Left-right determination factor 2 (Homo sapiens) (UniProt O00292). The experiment in a line: small molecules binding LEFTY2 protein – biochemical, small-molecule microarray, 635 nm fluorescence scan, primary screen (AID 1110). The note with it: higher = more signal.
The target in assay [4] is Calmodulin-1 (Homo sapiens) (UniProt P0DP23). Briefly: small molecules binding calmodulin-1 with EGTA – biochemical, small-molecule microarray, Cy5-labelled CALM1, profiling panel (AID 1111).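 Also: labelled calmodulin applied in Tris saline Tween buffer holding calcium plus EGTA and DTT.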 Particulars: Cy5-CALM1 binding fluorescence, higher = more signal.
Assay [5] shares this target. The experiment in a line: small molecules binding Ca-loaded calmodulin-1 – biochemical, small-molecule microarray, Cy5-labelled CALM1, plus calcium, artefact control for SMM control-protein annotation, profiling panel (AID 1112).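 Also: score merges spot fluorescence with signal to noise from triplicate slides.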 Particulars: Cy5-CALM1 binding fluorescence, higher = more signal.
A short description of assay [6]: probe aWnt5a binding to arrayed compounds – biochemical, biotinylated probe, 635/667 nm fluorescence, primary screen (AID 1113).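 Also: score merges 667 nm fluorescence intensity with signal-to-noise per printed feature.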 The note with it: small-molecule microarray, higher = more signal.
Assay [7] is described as follows: probe aShh binding to arrayed compounds – biochemical, biotinylated probe, 635/667 nm fluorescence, primary screen (AID 1114).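 Also: probe is biotin-labelled aShh protein from a stem cell growth factor screen; measures binding of labelled protein to compounds printed on the slide; score merges feature fluorescence at 667 nm with signal-to-noise.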 Particulars: small-molecule microarray, higher = more signal.
Assay [8] is described as follows: probe aNog binding to arrayed compounds – biochemical, biotinylated probe, 635/667 nm fluorescence, primary screen (AID 1115).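 Also: probe is biotinylated aNog protein used at 0.15 µg/mL for 1 h at 4 C; z-score combines 667 nm fluorescence of each spot with its signal to noise.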 Particulars: small-molecule microarray, higher = more signal.
Assay [9] concerns the target Torsin-1A-interacting protein 1 (Homo sapiens) (UniProt Q5JTV8). Briefly: compound microarray binding of lysate hLAP1 – cell lysate, small-molecule microarray, COS7 lysate, 635/667 nm fluorescence, primary screen (AID 1116). The note with it: 635 nm fluorescence, higher = more signal.
For assay [10], the target named is Alpha-bungarotoxin (Bungarus multicinctus) (UniProt P60615). The experiment in a line: compounds binding labelled alpha-BTX control protein – biochemical, small-molecule microarray, Alexa647 label, 635/667 nm fluorescence, artefact control for SMM control protein annotation, profiling panel (AID 1117). Particulars: alpha-BTX-A647 binding fluorescence, higher = more signal.
Chain of Alpha-bungarotoxin (Bungarus multicinctus) (P60615 whole entry, looked up): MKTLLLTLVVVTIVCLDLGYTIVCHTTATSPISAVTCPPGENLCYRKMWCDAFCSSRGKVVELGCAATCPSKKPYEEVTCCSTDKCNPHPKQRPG

Assay [11] addresses Albumin (Bos taurus) (UniProt P02769). Briefly: compounds binding labelled BSA control protein – biochemical, small-molecule microarray, Alexa647 label, 635/667 nm fluorescence, artefact control for SMM control protein annotation, profiling panel (AID 1118).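 Also: score merges 667 nm emission intensity and signal-to-noise per printed compound spot.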 The note with it: BSA-A647 binding, fluorescence 635 nm, higher = more signal.
A short description of assay [12]: probe aXIP binding to arrayed compounds – biochemical, NeuroSMM set, 635/667 nm fluorescence, primary screen (AID 1119).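 Also: probe is the protein aXip251-270 applied at 1 µg/mL to compound-printed slides; binding of probe to printed compounds measured as 667 nm fluorescence plus signal to noise.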 The note with it: small-molecule microarray, higher = more signal, called active from +8 up or from −8 down.
Assay [13] is described as follows: probe aNOTCH3 binding on compound microarray – biochemical, small-molecule microarray, 635/667 nm fluorescence, primary screen (AID 1120).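 Also: probe is a biotin-tagged antibody raised against NOTCH3 rather than NOTCH3 protein; score merges spot fluorescence near 667 nm with spot signal to noise.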 The note with it: higher = more signal.
Assay [14] in a line: probe aNOTCH2 binding on compound microarray – biochemical, small-molecule microarray, 635/667 nm fluorescence, primary screen (AID 1121).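 Also: score merges feature fluorescence read at 667 nm with its signal to noise.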 The note with it: higher = more signal.
In assay [15] the target is Carbonic anhydrase 2 (Homo sapiens) (UniProt P00918). The experiment in a line: compounds binding carbonic anhydrase 2 – biochemical, small-molecule microarray, Alexa647-labelled CAII, profiling panel (AID 1122). The note with it: CAII-A647 binding fluorescence, higher = more signal.
The nature of assay [16]: COS7 lysate on small-molecule microarray, probe aHis, 635 nm (AID 1123).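 Also: z-score combines 667nm fluorescence intensity with signal-to-noise per printed compound spot.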 Particulars: COS7 cell lysate, fluorescence, higher = more signal.
Assay [17] in a line: probe aLAP1 signal on lysate-treated microarray – cell lysate, small-molecule microarray, COS7 lysate, primary screen (AID 1124).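 Also: lysate comes from COS7 cells expressing LAP1 and is applied at 0.3 µg/mL; score merges spot fluorescence near 667 nm with signal-to-noise over triplicate slides.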 The note with it: probe aLAP1, fluorescence, higher = more signal.
Assay [18] relates to Sam68 (KHDRBS1). The experiment in a line: compounds binding KHDRBS1 protein – biochemical, small-molecule microarray, 635 nm fluorescence, primary screen (AID 1125).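 Also: score merges 667 nm channel intensity with signal to noise over triplicate slides.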 Particulars: higher = more signal.
The test system of assay [19] is Chordin-like protein 2 (CHRDL2). Briefly: compounds binding chordin-like 2 – biochemical, small-molecule microarray, 635 nm fluorescence, primary screen (AID 1126).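 Also: printed compound slides probed with Chrdl2 protein at 4 µg/mL for 1 h at 4 C; score merges 667 nm emission intensity with signal to noise over three replicate slides.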 The note with it: fluorescence 635 nm, higher = more signal.
Assay [20] deals with Concanavalin-A (Canavalia ensiformis) (UniProt P02866). The experiment in a line: compounds binding concanavalin A lectin – biochemical, small-molecule microarray, Alexa647 label, 635 nm, artefact control for SMM control protein annotation, primary screen (AID 1127).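 Also: z combines 667 nm emission intensity with signal-to-noise across three replicate slides.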 The note with it: ConA-A647 binding fluorescence, higher = more signal.
Chain of Concanavalin-A (Canavalia ensiformis) (P02866 whole entry, looked up): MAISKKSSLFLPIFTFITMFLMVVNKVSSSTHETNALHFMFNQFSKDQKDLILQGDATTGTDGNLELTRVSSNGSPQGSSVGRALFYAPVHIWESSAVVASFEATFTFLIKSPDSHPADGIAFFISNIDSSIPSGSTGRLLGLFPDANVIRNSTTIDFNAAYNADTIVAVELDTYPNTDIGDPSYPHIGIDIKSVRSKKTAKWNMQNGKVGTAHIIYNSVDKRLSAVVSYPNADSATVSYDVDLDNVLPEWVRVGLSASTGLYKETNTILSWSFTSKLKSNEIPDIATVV

Chain of Torsin-1A-interacting protein 1 (Homo sapiens) (Q5JTV8 whole entry, looked up): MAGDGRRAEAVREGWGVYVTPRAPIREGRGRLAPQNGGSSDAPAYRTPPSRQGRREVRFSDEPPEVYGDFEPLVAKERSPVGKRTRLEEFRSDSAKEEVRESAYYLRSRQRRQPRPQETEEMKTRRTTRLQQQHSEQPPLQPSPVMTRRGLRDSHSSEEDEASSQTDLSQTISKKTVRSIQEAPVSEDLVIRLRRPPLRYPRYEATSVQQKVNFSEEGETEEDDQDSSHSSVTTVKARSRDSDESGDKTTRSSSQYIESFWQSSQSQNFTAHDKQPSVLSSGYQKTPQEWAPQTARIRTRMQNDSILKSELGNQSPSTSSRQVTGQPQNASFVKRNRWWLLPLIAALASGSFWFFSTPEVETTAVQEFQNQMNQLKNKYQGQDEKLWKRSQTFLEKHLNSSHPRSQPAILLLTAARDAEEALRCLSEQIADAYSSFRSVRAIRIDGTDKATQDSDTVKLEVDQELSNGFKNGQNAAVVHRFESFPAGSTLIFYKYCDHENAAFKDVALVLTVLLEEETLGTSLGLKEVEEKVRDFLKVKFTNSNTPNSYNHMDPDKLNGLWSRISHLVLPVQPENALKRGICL
Chain of Left-right determination factor 2 (Homo sapiens) (O00292 whole entry, looked up): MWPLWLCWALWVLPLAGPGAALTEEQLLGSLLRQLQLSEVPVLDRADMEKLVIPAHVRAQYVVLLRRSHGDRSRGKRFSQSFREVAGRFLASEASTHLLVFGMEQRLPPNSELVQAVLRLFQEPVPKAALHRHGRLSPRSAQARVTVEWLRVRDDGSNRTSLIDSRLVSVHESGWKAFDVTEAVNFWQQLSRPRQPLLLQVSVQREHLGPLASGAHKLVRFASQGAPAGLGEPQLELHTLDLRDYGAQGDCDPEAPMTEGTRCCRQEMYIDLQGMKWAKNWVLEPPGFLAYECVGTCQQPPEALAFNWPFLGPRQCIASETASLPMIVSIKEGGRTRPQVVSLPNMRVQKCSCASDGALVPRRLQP
Chain of Albumin (Bos taurus) (P02769 whole entry, looked up): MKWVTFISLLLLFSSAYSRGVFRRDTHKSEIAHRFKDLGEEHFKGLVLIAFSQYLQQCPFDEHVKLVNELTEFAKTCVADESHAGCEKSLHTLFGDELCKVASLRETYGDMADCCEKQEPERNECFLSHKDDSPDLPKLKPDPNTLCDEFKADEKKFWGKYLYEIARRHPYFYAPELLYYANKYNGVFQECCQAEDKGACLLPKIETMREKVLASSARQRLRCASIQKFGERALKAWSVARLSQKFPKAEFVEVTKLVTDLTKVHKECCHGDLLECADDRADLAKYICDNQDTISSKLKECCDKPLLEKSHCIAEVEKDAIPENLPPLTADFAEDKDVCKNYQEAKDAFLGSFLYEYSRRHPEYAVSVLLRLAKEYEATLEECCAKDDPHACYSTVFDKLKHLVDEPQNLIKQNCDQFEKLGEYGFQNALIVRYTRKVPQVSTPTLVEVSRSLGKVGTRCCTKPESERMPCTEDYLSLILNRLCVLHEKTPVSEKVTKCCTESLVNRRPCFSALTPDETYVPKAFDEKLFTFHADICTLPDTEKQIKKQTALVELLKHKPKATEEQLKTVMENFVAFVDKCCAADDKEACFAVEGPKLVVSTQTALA

Consider `COCCOC(=O)N1C(=O)[C@@]2(c3cc(C#CC4(O)CCCCCC4)ccc31)[C@H](C(=O)Nc1nc3ccccc3s1)[C@H]1C(=O)O[C@H](c3ccccc3)[C@H](c3ccccc3)N1[C@@H]2c1ccccc1OCCO`, for which the composite z-score was -0.441 in assay [1]; 0.555 in assay [3]; 1.71 in [4]; 0.926 in [5]; -0.0165 in [6]; 0.321 in [7]. Also, the composite z-score in assay [8] was 0.546; in assay [9], 0.547; in [10], 2.37; in [11] it was 0.306; in assay [13], -0.0647; in assay [14], -0.162. In addition, the composite z-score in [15] was 0.598; in assay [16] it was 1.73; in assay [17], 0.233; in assay [18], 1.3; in [19], -0.0036; in assay [20], 1.16. This compound yielded a z-score in assay [2] of -1.66. In addition, the composite Z-score in [12] is -0.129 (inactive).
Consider `OB1C=CCC(CCc2ccccc2)O1` (stereo not given), for which the composite z-score in [1] was -1.86; in assay [3], -0.32; in assay [4], -0.961; in [5], -0.455; in assay [6] it was -0.263; in assay [7], -0.117. Also, the composite z-score in [8] was -0.39; in [9], 0.363; in assay [10] it was -0.725; in [11], -0.923; in assay [13] it was -0.191; in assay [14], -0.153. The composite z-score in [15] was -0.498; in [16], -0.622; in assay [17] it was -0.803; in [18] it was -1.31; in assay [19] it was 0.317; in [20] it was -1.34. In assay [2], this compound came in with a z-score of 1.1. For the same compound, the composite Z-score in assay [12] is -0.601 (inactive).
In the case of `CCN(CC)c1ccc(N2CC=CC34O[C@@H]5C=CCOC(=O)[C@@H]5[C@H]3C(=O)N(CCCCCCO)[C@@H]4C2=O)cc1` (stereo not given in full), the composite z-score was 1.01 in assay [1]; -0.699 in assay [3]; -0.333 in assay [4]; 0.48 in assay [5]; -0.152 in [6]; -0.0035 in [7]. The composite z-score in [8] is -0.248; in [9], 2.01; in assay [10] it was -0.226; in assay [11] it was 0.99; in assay [13], -0.126; in [14], -0.174. Besides, the composite z-score in [15] is 0.909; in assay [16], 0.922; in assay [17], 0.751; in [18], 0.0127; in assay [19] it was -1.5; in [20] it was -0.214. Besides, the z-score in [2] was -1.4. In addition, the composite Z-score in [12] is 0.451 (inactive).
On to `CC#CC(=O)Oc1ccc(Br)cc1C=CC(=O)OCC`, for which the composite z-score in [1] is 1.23; in [3], -0.034; in [4] it was -0.323; in [5], -0.465; in assay [6] it was -0.0154; in [7], 0.42. Also, the composite z-score is 0.302 in [8]; 0.286 in assay [9]; 0.683 in assay [10]; -0.107 in assay [11]; 0.144 in assay [13]; -0.0529 in assay [14]. For the same compound, the composite z-score was found to be 0.18 in assay [15]; 0.942 in assay [16]; 0.158 in assay [17]; 0.582 in [18]; 0.103 in [19]; 0.269 in assay [20]. The z-score in assay [2] is -2.4. For the same compound, the composite Z-score in assay [12] is 1.39 (inactive).
As to `CC(=O)n1cc(C(O)C2C=CC3C(=O)NC(=O)C3N2Nc2ccccn2)c2ccccc21` (stereo not given), the composite z-score in [1] is -0.0484; in assay [3], 0.0729; in assay [4] it was -0.2; in assay [5] it was -0.36; in assay [6] it was -0.124; in assay [7] it was -0.138. The composite z-score is -0.0615 in assay [8]; -0.19 in assay [9]; 0.751 in [10]; 0.281 in [11]; -0.116 in assay [13]; -0.176 in assay [14]. For the same compound, the composite z-score in [15] came out at 0.817; in assay [16] it was 0.688; in assay [17] it was 0.248; in [18] it was 0.0906; in assay [19], 0.549; in assay [20] it was 0.551. Further, the z-score in assay [2] was -0.75. The composite Z-score in assay [12] was -0.0662 (inactive).
Consider `O=C1NC(=O)C2C1C=CC(C(O)C=Cc1ccc([N+](=O)[O-])cc1)N2Nc1ccc(Cl)cc1Cl` (stereo not given), for which the composite z-score in [1] is 0.0788; in [3] it was 0.0391; in assay [4], 2.14; in assay [5], 0.713; in [6], -0.031; in [7] it was 0.317. The composite z-score in [8] was determined as 0.0884; in assay [9] it was 1.52; in assay [10], 1.49; in [11], 0.89; in assay [13] it was 0.405; in assay [14], 0.39. Also, the composite z-score in [15] was 0.76; in [16] it was 2.07; in [17], 1.01; in assay [18], 0.756; in assay [19] it was 0.397; in assay [20] it was 0.76. The same compound came in with a z-score in [2] of 0.498. Further, the composite Z-score in assay [12] is 0.541 (inactive).
